# Most compounds without a hit are left out; they make up all but 0.37% or so of the library.
# Epigenetic derep – epigenetic control regulation, reporter derepression; murine LDR cells, GFP reporter derepression, 30 h; Potency, µM (titrated, usually from 53.9 µM), for the others: at the highest dose GFP activation, hits mostly activators; 0.2% of 280,000 active; also: potency is read from the fitted curve at half-maximal effect; % of control where 0% means no effect; nearly all actives have a fitted effect of over 60% in size
#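 Murine LDR cells bearing a silenced CMV-driven GFP reporter were exposed to compound for 30 h at 37 C. After PBS washes, GFP-positive cells (20-120 um objects) counted by laser-scanning microplate cytometry.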
# CBFb-RUNX1 inh – CBF-beta/RUNX1 interaction disruption; Q01196+Q13951; Potency, µM (doses to about 59.8 µM), for the others: top-dose activity, negative = inhibition, most hits filed as inhibitors; AlphaScreen CBFb-His/RUNX1-biotin binding, biochemical; 230,000 tested, under 10 active; also: % of control where 0% means no effect
#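 Bead-based AlphaScreen assay; binding partners His-tagged CBF-beta and biotinylated RUNX1 at 30 nM each. Compound exposure 15 min after a 20-min protein preincubation; bead step 90 min; all steps at room temperature.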
# Vif-A3G inh – blocks the Vif interaction with human APOBEC3G. Potency, µM (top dose mostly 46.1 µM), for the others: at the highest dose activity, negative = active, usual class: inhibitors. Q9HC16. HeLa A3G-eYFP + Vif (tagged APOBEC3G with the HIV-1 protein that degrades it), YFP fluorescence, overnight. AID 602310. 0.076% of 410,000 active; also: potency is read from the fitted curve at half-maximal effect; % is scaled to controls: 0 for no effect and ±100 for the full control effect; nearly all actives have a fitted effect of over 60% in size
# Target sequence (Q9HC16 whole entry, looked up): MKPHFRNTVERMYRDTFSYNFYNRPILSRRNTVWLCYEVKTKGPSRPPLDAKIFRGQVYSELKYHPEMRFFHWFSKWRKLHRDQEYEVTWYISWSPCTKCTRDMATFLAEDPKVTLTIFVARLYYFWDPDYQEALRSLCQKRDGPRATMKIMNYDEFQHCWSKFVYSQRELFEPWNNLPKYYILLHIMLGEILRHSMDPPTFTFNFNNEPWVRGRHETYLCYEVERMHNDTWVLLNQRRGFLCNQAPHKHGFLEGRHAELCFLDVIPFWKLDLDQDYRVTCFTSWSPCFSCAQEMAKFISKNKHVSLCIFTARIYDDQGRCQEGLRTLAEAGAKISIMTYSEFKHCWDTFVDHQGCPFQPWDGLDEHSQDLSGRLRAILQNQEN
#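 HeLa cells stably expressing Vif and C-terminally eYFP-tagged A3G, seeded overnight at 37 deg C, then exposed to compound by pintool overnight at 37 deg C. Rise in yellow fluorescence (Ex 488/Em 500-530, Acumen) marks blocked Vif-driven A3G degradation.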
# MBNL1-CUG inh – MBNL1-poly(CUG) RNA binding inhibition | Q9NR56 | TR-FRET MBNL1-His/biotin-(CUG)12 binding, 665/545 ratio | Potency, µM (top dose mostly 57.5 µM), inactives show at the top dose activity change, negative = inhibition, usual class: inhibitors | 0.036% of 280,000 active | AID 2675; active = well fitted inhibition curve with a large enough effect in the signal ratio, with a control signal flat, not every such curve was filed as active; inconclusive = small, poorly fitted or top-dose-only effect, or effect the other way, or a change in a side signal; inactive = no such curve, though single readings can be large or run the other way; the % refers to the signal ratio; also: potency is read from the fitted curve at half-maximal effect; % is scaled to controls: 0 for no effect and ±100 for the full control effect
# Target sequence (Q9NR56 whole entry, looked up): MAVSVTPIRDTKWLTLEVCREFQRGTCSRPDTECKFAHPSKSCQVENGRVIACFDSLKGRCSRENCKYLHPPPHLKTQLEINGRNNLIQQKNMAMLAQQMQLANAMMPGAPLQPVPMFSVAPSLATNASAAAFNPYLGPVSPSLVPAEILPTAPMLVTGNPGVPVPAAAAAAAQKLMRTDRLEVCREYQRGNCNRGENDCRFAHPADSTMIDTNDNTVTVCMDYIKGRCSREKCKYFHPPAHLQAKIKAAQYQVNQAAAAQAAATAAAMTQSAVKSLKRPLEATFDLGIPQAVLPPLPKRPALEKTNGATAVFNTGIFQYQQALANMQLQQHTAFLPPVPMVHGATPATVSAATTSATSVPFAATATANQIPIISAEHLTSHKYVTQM
#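 Ratiometric TR-FRET (665 over 545 nm, excitation 340 nm) tracks disruption of MBNL1-His/biotin-(CUG)12 complex after 60 min at room temperature, with compounds at 92 nM to 58 uM final.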
# Vif-A3F inh – blocks the Vif interaction with APOBEC3F | AID 602313 | 0.2% of 390,000 active | Potency, µM (highest dose often 46.1 µM), for inactives: top-dose activity, negative = active | HeLa A3F-eYFP + Vif (tagged APOBEC3F with the HIV-1 protein that degrades it), YFP fluorescence increase; also: potency is read from the fitted curve at half-maximal effect; % of control where 0% means no effect; nearly all actives have a fitted effect of over 65% in size
#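 Fluorescence increase (Ex 488/Em 500-530) after overnight compound treatment at 37 deg C flags inhibition of Vif-driven A3F-eYFP loss in stable HeLa A3F-eYFP/Vif cells seeded overnight beforehand.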
# TSG101-PTAP inh – blocks PTAP/TSG101 interaction to inhibit HIV-1 budding. Fluorescence polarization, FITC-PTAP peptide / Tsg101 binding. Potency, µM (top dose mostly 115 µM), inactives show at the highest dose activity change, negative = inhibition, usual class: inhibitors. 340,000 tested, under 10 active; active = well fitted inhibition curve with a large enough effect in the main read-out, with a control signal flat, not every such curve was filed as active; inconclusive = small, poorly fitted or top-dose-only effect, or effect the other way, or a change in a side signal; inactive = no such curve, though single readings can be large or run the other way; also: potency is read from the fitted curve at half-maximal effect; % of control where 0% means no effect
#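 Tsg101 binding domain (10 uM final) was mixed with compound and a FITC-labeled PTAP peptide (50 nM final) in HEPES pH 7.5 buffer with NaCl, Tween 20, EDTA and TCEP; fluorescence polarization was read after 20 min at r.t.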
# Starred values were filed as active, the others as inactive; ? = inconclusive; nt = no result given. Unless noted, calls follow the shape of the dose curve; as a rule, active = well fitted curve in the direction sought with a large enough effect; inconclusive = small, poorly fitted or top-dose-only effect, or another doubt; inactive = no such curve, though single readings can be large; an effect the other way counts as inactive or inconclusive.
SMILES,Epigenetic derep,CBFb-RUNX1 inh,Vif-A3G inh,MBNL1-CUG inh,Vif-A3F inh,TSG101-PTAP inh
N#C/C(N=Nc1ccccc1O)=N\Nc1ccccc1O,nt,nt,?,nt,11.2µM*,-3.5%
CN(C)c1ccc(/C=C2\C=Cc3ccccc32)c(F)c1,nt,nt,-9.4%,nt,nt,nt
CCN(CC)c1ccc(/C=C2\SC(N)=NC2=O)cc1,nt,nt,8.91µM*,30.7%,?,?
CCCCOC(=O)c1ccc(NC(=O)/C(C#N)=C/c2ccc(C)o2)cc1,10µM*,nt,0.7%,nt,-10.7%,nt
CCOC(=O)c1c(CC(C)C)csc1/N=C/C1C(=O)CCCC1=O,?,?,?,22.4%,22.4µM*,-2.6%
COc1cc(/C=C(\C#N)c2nc3ccc(C)cc3[nH]2)c([N+](=O)[O-])cc1OC,-2.3%,-14.6%,0.9%,?,0.4%,0.3%
CCc1ccc(NC(=O)/C(C#N)=C/c2cc3ccc(C)cc3nc2N2CCOCC2)cc1,?,9.7%,-13.5%,25.8%,7.94µM*,?
Cc1ccc(C2=NN(S(=O)(=O)c3ccccc3)C(c3ccccc3O)C2)cc1 (stereo not given),?,-9.9%,8.3%,8.6%,25.1µM*,2.0%
CC(C)(C)n1ncc2c(=O)n(Cc3c(F)ccc(Cl)c3Cl)cnc21,nt,nt,1.0%,nt,nt,nt
Cc1csc2nc(COC(=O)c3ccc(NC(=O)c4ccccc4Br)cc3)cc(=O)n12,-7.0%,nt,3.6%,nt,2.1%,nt
O=C1c2cccc3c(N4CCCCC4)ccc(c23)C(=O)N1c1ccc(O)cc1,?,10.1%,7.94µM*,21.2%,?,?
Cc1ccnc(NC(=S)NC(=O)/C=C/c2ccco2)c1,0.0%,-23.3%,7.94µM*,23.4%,-6.4%,0.0%
CCN(CC)c1ccc2cc(-c3nc(-c4ccccc4F)no3)c(=O)oc2c1,12.6µM*,nt,-25.5%,nt,?,nt
OCCN(CCO)c1ccc(/C=C/c2ccnc3ccccc23)cc1,nt,nt,0.2%,nt,nt,nt
C=CCNC(=S)N/N=C(\C)c1ccc(OC)cc1,?,2.0%,1.4%,-5.8%,10µM*,-0.5%
COc1ccc2[nH]c(C(=O)N/N=C/c3ccc(OC)c(O)c3)cc2c1,nt,nt,2.51µM*,?,0.7%,2.8%
Cc1cc(O)c(-c2cc(C(=O)Nc3cccnc3)[nH]n2)cc1C,4.0%,9.7%,-6.4%,nt,-7.4%,2.2%
O=C(Cn1c(=O)n(-c2ccccc2)c(=O)c2ccc(C(=O)NCc3ccc4c(c3)OCO4)cc21)Nc1ccc(Br)cc1,15.8µM*,nt,-0.5%,nt,-0.1%,nt
Cc1ccnc2ccc3ccccc3c12,nt,nt,4.5%,nt,nt,nt
COc1ccc(NC(=O)/C(C#N)=C\c2ccc(N3CCOCC3)o2)cc1,15.8µM*,?,15.0%,?,?,?
CN1N/C(=C\c2ccccc2)N=C2C(=O)N(C)C(=O)N=C21,nt,nt,-28.3%,nt,nt,nt
COc1cccc(/C=C/c2ccnc3ccccc23)c1OC,nt,nt,-8.0%,nt,nt,nt
CC1(C)Nc2cccc3c(N=Nc4ccc(N=Nc5ccccc5)c5ccccc45)ccc(c23)N1,nt,nt,4.7%,nt,nt,nt
CC[N+](CC)(CC)c1ccc(/C=C/c2ccnc3ccccc23)cc1,nt,nt,9.0%,nt,nt,nt
CCc1ccc(NC(=O)CSc2nnc(-c3ccccc3)n2C)cc1,nt,nt,-0.1%,nt,nt,nt
SMILES,Epigenetic derep,CBFb-RUNX1 inh,Vif-A3G inh,MBNL1-CUG inh,Vif-A3F inh,TSG101-PTAP inh
CN(C)c1ccc(/C=C/c2ccnc3ccccc23)cc1Br,nt,nt,-20.2%,nt,nt,nt
CCOC(=O)CN1C(=O)S/C(=C/c2ccc(N3CCCCC3)o2)C1=O,?,0.8%,5.7%,9.2%,31.6µM*,?
O=C1NC(=Nc2ccc(O)cc2)S/C1=C/c1ccco1,3.0%,-22.4%,11.2µM*,5.9%,-0.6%,-3.8%
CCCN1C(=O)S/C(=C/c2ccc(N3CCOCC3)o2)C1=O,10µM*,4.9%,?,?,?,?
CN(C)c1ccc(/C=C/c2cc(/C=C/c3ccc(N(C)C)cc3)c3ccccc3n2)cc1,nt,nt,2.82µM*,nt,nt,nt
CCC(=O)N1CCc2cc(Br)cc(S(=O)(=O)CCC(=O)N(C)c3cccc(C)c3)c21,1.3%,nt,0.1%,nt,0.9%,nt
O=C(NC(=S)N1CCCCC1)C12CC3CC(CC(C3)C1)C2,-0.8%,0.8%,0.9%,-1.1%,3.1%,-6.5%
CSc1nnc(N2C(=O)C(O)=C(C(=O)c3ccco3)C2c2ccccc2F)s1 (stereo not given),nt,nt,-16.3%,?,-10.2%,-8.8%
Cc1c2ccccc2nc2c(F)c(NC(C)C)c(F)c(F)c12,?,17.8%,?,33.9%,12.6µM*,?
CCOC(=O)c1ccc(N(C(=O)c2ccccc2)c2ccccc2)cc1,nt,nt,-2.7%,nt,nt,nt
Oc1nc(Nc2cccc(Cl)c2)sc1/C=C1\C=Nc2ccccc21,0.0%,-12.3%,-15.0%,-9.1%,-8.6%,2.3%
Cc1ccc(/C=C2\SC(N3CCCC3)=NC2=O)cc1,-4.5%,2.2%,nt,?,nt,nt
O=C1CN(C(=O)COc2cccc(F)c2)c2ccccc2N1,0.0%,-1.5%,nt,-13.9%,nt,nt
O/N=C(/C[n+]1csc2ccccc21)c1ccccc1,nt,nt,3.1%,nt,nt,nt
CC[N+](CC)(CC)c1ccc(/C=C/c2ccc3ccccc3n2)cc1,nt,nt,9.5%,nt,nt,nt
Cc1ccc(NC(=O)CSc2ccccc2NC(=O)c2cccc(Cl)c2)cc1Cl,-0.1%,2.1%,-61.5%,-17.2%,11.2µM*,?
CC(=O)Nc1ccc(/C=C/c2sc3ccccc3[n+]2CCCCI)cc1,nt,nt,-7.4%,nt,nt,nt
Cc1cc2nc(SCCOC(=O)Nc3cccc(Cl)c3)nc(C)c2cc1C,0.0%,13.0%,-3.0%,0.2%,25.1µM*,-0.7%
C=CCN1C(=O)/C(=C/c2ccc(OCC(=O)O)cc2)S/C1=N/c1nccs1,1.9%,0.0%,0.6%,?,8.0%,-0.5%

# From PubChem
